Marburg entry inh: qHTS for inhibitors of binding or entry into cells for Marburg Virus; Marburg virus pseudotyped entry inhibition, cell reporter; Potency, µM (top dose mostly 37.8 µM), most hits filed as inhibitors; hit rate 1.8% among 300,000; calls by dose curve; tested in HEK293 cells
Vaccinia Venus: qHTS for Stage-Specific Inhibitors of Vaccinia Orthopoxvirus: Venus Reporter Primary qHTS; Vaccinia virus Venus reporter expression, fluorescence; Potency, µM (highest dose often 36.5 µM), actives largely listed as inhibitors; hit rate 0.46% among 330,000; AID 720580, 2013; calls by dose curve; tested in A549 cells; also: nearly all actives have a fitted effect of over 30% in size
Lassa entry inh: qHTS for Inhibitors of binding or entry into cells for Lassa Virus | Lassa virus pseudotype entry inhibition, cell reporter | Potency, µM (doses to about 37.9 µM), actives largely listed as inhibitors | hit rate 1.2% among 300,000 | AID 540256, 2011; calls by dose curve; tested in HEK293 cells; also: nearly all actives have a fitted effect of over 50% in size
HCV inhibitor: qHTS Assay for Inhibitors of Hepatitis C Virus (HCV) | Potency, µM (doses to about 41.8 µM), actives largely listed as inhibitors | hit rate 3.4% among 340,000 | Huh7.5.1 HCVcc-Cre infection, luciferase reporter, 44 h; active = well fitted inhibition curve with a large enough effect; inconclusive = small, poorly fitted or top-dose-only effect, or another doubt; inactive = no such curve, though single readings can be large or run the other way
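Infectious HCV cell culture screen: compound-treated cells (1,000/well, pre-plated 4 h) are infected with HCVcc-Cre at roughly 0.5 moi and grown 44 h. Infection is quantified by luciferase signal after 15 min substrate incubation at room temperature.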
Vaccinia mCherry: qHTS for Stage-Specific Inhibitors of Vaccinia Orthopoxvirus: mCherry Reporter Primary qHTS. hit rate 0.63% among 310,000. Potency, µM (highest dose often 36.5 µM), actives largely listed as inhibitors. Vaccinia virus mCherry reporter infection, fluorescence; calls by dose curve; tested in A549 cells; also: nearly all actives have a fitted effect of over 35% in size
HCMV inh: qHTS Assay for inhibitors of the human cytomegalovirus (HCMV); hit rate 4.5% among 410,000; activity change, negative = inhibition, % at 57.5 µM; HFF cells, HCMV-luciferase reporter, 72 h; active compounds read low; AID 1259415, 2018; in the data active = activity change below about -60%; inconclusive = no clear call, values can overlap the other calls; inactive = above about -39%
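Steps: HFFs plated, 16 h 37C; compounds added; HCMV-luciferase added to MOI 1 PFU/cell; 72 h 37C; OneGlo reagent, 5 min room temperature; luminescence read, normalized to controls.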
A number is an active result; [ ] = remark or other dose. Only some compounds are listed: those with a hit (about 7.8% of all), similar ones and a draw of the others.

Results for COC(=O)CN1C(=O)CSc2ccc(S(=O)(=O)Nc3ccc(C(C)=O)cc3)cc21 ?
Vaccinia Venus: inactive; Lassa entry inh: inactive; Vaccinia mCherry: inactive; HCMV inh: inconclusive

Results for Cc1ccc2ccc3cc(C(=O)N4CCN(c5ccccc5F)CC4)nc3c2[nH]1 ?
Vaccinia Venus: inactive; Lassa entry inh: inactive; Vaccinia mCherry: inactive; HCMV inh: inactive

How did O=C1C=C2C(=CCOC2O)O1 (stereo not given) do in these assays?
Vaccinia Venus: 11.2µM; Vaccinia mCherry: 11.2µM

What do the screens show for `Cc1cccc(N2CCN(S(=O)(=O)c3ccc(-c4cnc(C5CC5)o4)cc3)CC2)c1C`?
Vaccinia Venus: inactive; Lassa entry inh: inconclusive; Vaccinia mCherry: inactive; HCMV inh: inactive

Results for CN1OC[C@@H]2CN3C(=O)N(c4cccc5ccccc45)c4ccccc4[C@@H]3C[C@@H]21 ?
Vaccinia Venus: inactive; Vaccinia mCherry: inactive; HCMV inh: -102

How did Cc1nnc(CN(C)C(=O)c2cc(COc3ccc(F)cc3Cl)on2)o1 do in these assays?
Marburg entry inh: inconclusive; Vaccinia Venus: inactive; Lassa entry inh: inactive; HCV inhibitor: inactive; Vaccinia mCherry: inactive

How did COc1ccc(C(=O)NC(Nc2ccc(C)cc2)C(Cl)(Cl)Cl)cc1 (stereo not given) do in these assays?
Marburg entry inh: inconclusive; Vaccinia Venus: inactive; Lassa entry inh: inactive; HCV inhibitor: inconclusive; Vaccinia mCherry: inactive; HCMV inh: -72

How did COc1cccc(NS(=O)(=O)c2ccc3c(c2)CCN3C(C)=O)c1 do in these assays?
Marburg entry inh: inconclusive; Vaccinia Venus: inactive; Lassa entry inh: inactive; HCV inhibitor: 1.6µM; Vaccinia mCherry: inconclusive; HCMV inh: -64

Results for COc1ccc(S(=O)(=O)N2CCSC2c2ccc(OC)c(OC)c2)cc1 (stereo not given) ?
Marburg entry inh: inactive; Lassa entry inh: inactive; HCV inhibitor: inactive; HCMV inh: -62

Results for CCCCn1nc(C(=O)N(C)C2CCCCC2)c2ccccc2c1=O ?
HCV inhibitor: inactive; HCMV inh: -106.2

What do the screens show for `CCOC(=O)c1ccc(-c2c(-c3ccccc3OC)oc3ccccc23)cc1F`?
Vaccinia Venus: inactive; HCV inhibitor: inactive; Vaccinia mCherry: inactive; HCMV inh: inactive

How did O=C(C1=C[C@@H](c2ccccc2)C[C@@H](OCc2ccc(CO)cc2)O1)N1CCN(Cc2ccc3c(c2)OCO3)CC1 do in these assays?
Vaccinia Venus: inconclusive; HCV inhibitor: 11µM; Vaccinia mCherry: inactive; HCMV inh: inactive

How did O=C(CN1C(=O)c2ccccc2S1(=O)=O)c1ccccc1Cl do in these assays?
HCMV inh: -86

Results for Cc1cc(C)nc(N2CCC(C(=O)N3CCN(c4cc(Cl)ccc4C)CC3)CC2)n1 ?
Marburg entry inh: inconclusive; Lassa entry inh: inactive; HCV inhibitor: 13µM; HCMV inh: inactive

What do the screens show for `CC(C)(C)C(=O)Nc1nc(-c2ccccc2)ns1`?
Marburg entry inh: inconclusive; Lassa entry inh: inconclusive; HCV inhibitor: inconclusive; HCMV inh: inactive

Results for COc1ccc(Nc2nc(N)nc(CSc3nc4ccccc4s3)n2)cc1 ?
Marburg entry inh: inactive; Vaccinia Venus: inactive; Lassa entry inh: inconclusive; Vaccinia mCherry: inconclusive; HCMV inh: inactive

Results for O=C(NN=Cc1ccccc1)NN=Cc1ccccc1 ?
Marburg entry inh: inconclusive; Vaccinia Venus: inactive; Lassa entry inh: inactive; HCV inhibitor: inactive; Vaccinia mCherry: inactive; HCMV inh: inactive

Results for Cc1nnc(NC(=O)c2nc(SCc3ccccc3F)ncc2Cl)s1 ?
Marburg entry inh: inactive; Vaccinia Venus: inactive; Lassa entry inh: inactive; Vaccinia mCherry: inactive; HCMV inh: inactive

How did CNC(=O)CN(c1ccc(C23CC4CC(CC(C4)C2)C3)cc1)S(C)(=O)=O do in these assays?
Marburg entry inh: inconclusive; Vaccinia Venus: inactive; Lassa entry inh: inactive; HCV inhibitor: inactive; Vaccinia mCherry: inactive; HCMV inh: -60

Results for Cc1ccc(Cn2c(CNC(=O)c3ccc(Cl)c([N+](=O)[O-])c3)nc3cccnc32)cc1 ?
Vaccinia Venus: inactive; Lassa entry inh: inactive; Vaccinia mCherry: inactive; HCMV inh: inconclusive

Results for CCCC1OC2CC3C4CCC5=CC(=O)C=CC5(C)C4C(O)CC3(C)C2(C(=O)O)O1 (stereo not given) ?
HCV inhibitor: inactive; HCMV inh: inactive

What do the screens show for `CN(C)CCNC(=O)CN1N=C(c2ccccc2)CCC1=O`?
Vaccinia Venus: inactive; Lassa entry inh: inactive; Vaccinia mCherry: inactive; HCMV inh: inactive

What do the screens show for `C=Cc1ccc(Cn2c(C(=O)O)c(CNCc3ccccc3)c3ccc(OC)cc32)cc1`?
Vaccinia Venus: inactive; Lassa entry inh: inactive; Vaccinia mCherry: inactive; HCMV inh: inconclusive

Results for Cc1cccc(OCC(=O)Nc2ccc3c(c2)nc(CCNC(=O)c2ccco2)n3C)c1 ?
Marburg entry inh: inactive; Vaccinia Venus: inactive; Lassa entry inh: inactive; Vaccinia mCherry: inactive; HCMV inh: inactive

What do the screens show for `OCC1O[C@@H](OC2C(O)C(CO)O[C@@]2(CO)O[C@@H]2OC(CO)C(O)C(O)C2O)C(O)C(O)C1O` (stereo not given in full)?
Vaccinia Venus: inactive; Vaccinia mCherry: inactive

Results for COc1ccc(OCCn2c(=N)n(CCO)c3ccccc32)cc1 ?
Marburg entry inh: inconclusive; Vaccinia Venus: inactive; Lassa entry inh: inactive; HCV inhibitor: inactive; Vaccinia mCherry: inactive; HCMV inh: inactive

What do the screens show for `COc1ccc(CCn2c(=N)c(C(=O)NCc3ccco3)cc3c(=O)n4ccccc4nc32)cc1`?
Marburg entry inh: 21µM; Vaccinia Venus: inconclusive; Lassa entry inh: inactive; Vaccinia mCherry: inconclusive; HCMV inh: inconclusive

Results for Cc1nn(-c2ccccc2)c(C)c1C(=O)OCC(=O)Nc1ccccc1F ?
HCV inhibitor: inconclusive; HCMV inh: inactive

How did CCC[C@@H](/C=C/C(=O)OC(C)(C)C)NC(=O)C(F)(F)F do in these assays?
HCMV inh: inactive

What do the screens show for `O=C1OCCC1Sc1nnc(-c2ccccc2)o1` (stereo not given)?
Marburg entry inh: inactive; Vaccinia Venus: inactive; Lassa entry inh: inactive; HCV inhibitor: inactive; Vaccinia mCherry: inactive; HCMV inh: inactive

What do the screens show for `O=C(O)CCSc1nnc(-c2ccc(Cl)cc2Cl)o1`?
Marburg entry inh: inconclusive; Vaccinia Venus: inactive; Lassa entry inh: inconclusive; Vaccinia mCherry: inactive; HCMV inh: -76
